Assay [1] can be described thus: reducers of endogenous Her2 protein level, primary screen, SKBR3 breast tumor cells, AlphaScreen, ATP viability (AID 461;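 active = Her2 level under about 52% in both replicate screens, with viability over 70% of control, limit read from the data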;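 as to Her2 level: lower value means less Her2 protein in the cells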;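 as to viability: percent of carrier control wells set as 100% viability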). The conditions noted are these: 18-24 h, measured here: SKBR3 viability, ATP luminescence, at 10 µM. (Alpha assays give light when donor and acceptor beads are brought close together.)
Assay [2] concerns the target Receptor tyrosine-protein kinase erbB-2 (Homo sapiens) (UniProt P04626). The assay is described as above. The conditions noted are these: 18-24 h, at 10 µM, stronger effect = lower value.
The nature of assay [3]: SK-BR-3 cell growth inhibitors, pilot screen, 24 h, human (AID 572;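 active = viability at or below 10% of carrier control in both of two separate runs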;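 also: compound exposure lasted between 18 and 24 h rather than exactly 24 h; 100% = carrier-treated control wells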). The conditions noted are these: SK-BR-3 viability, CellTiter-Glo luminescence, at 10 µM, stronger effect = lower value. A general note: In ATP-based viability assays light output follows the ATP content of the culture.
Assay [4] is described as follows: HUVEC growth inhibition – cell-based, human, primary screen (AID 575;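 active = viability at or below 30% in both replicate assays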;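 also: 100% = median of untreated cell wells with 0.1% DMSO on each plate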). Conditions: HUVEC proliferation, CellTiter-Glo luminescence, 72 h; at 10 µM; stronger effect = lower value.
Assay [5] is described as follows: growth inhibitors of H69AR lung tumor, primary screen, human, duplicate replicates (AID 580).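 Also: 100% = mean luminescence of untreated wells and 0% = no signal.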 The conditions noted are these: H69AR lung tumor cells viability, ATP luminescence, 72 h; at 10 µM; stronger effect = lower value.
Assay [6] is described as follows: reversal of MRP1-mediated doxorubicin resistance, pilot screen, H69AR cells, doxorubicin co-treatment (AID 601;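 active = viability loss from added drug above about 55%, and viability with drug at most 40%, in both replicates, limit read from the data, passing the limit was not always enough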). The conditions noted are these: CellTiter-Glo, 72 h, at 10 µM; for differential viability (reversal): stronger effect = higher value.
Assay [7] can be described thus: 384-well plate pilot, post-Golgi transport modulator project, inhibition of yeast transport mutant growth (AID 636; in the data active = inhibition above about 31%). The conditions noted are these: absorbance 615 nm, about 18 h, stronger effect = higher value.
Assay [8] in a line: growth suppression of yeast trafficking mutant, preliminary HTS, modulators of trafficking downstream of Golgi apparatus project, 1536-format plate, OD 615 nm (AID 637; in the data active = inhibition above about 30%). The conditions noted are these: yeast transport mutant growth, absorbance 615 nm, 18 h; stronger effect = higher value.
The nature of assay [9]: OD615 S. cerevisiae growth inhibition, permissive medium, pilot counter-assay, permissive growth control for S. cerevisiae lifespan shortening project (AID 705;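 active = growth inhibition above 25% in both replicates, a cutoff set 3 SD above the mean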). Conditions: OD615, 24 h, at 10 µM, stronger effect = higher value.
Assay [10] in a line: Restrictive medium S. cerevisiae growth inhibition, OD615, pilot screen of yeast lifespan reduction project, restrictive growth control (AID 706;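 active = growth inhibition above a set limit, 3 SD over mean compound inhibition, in both replicates, cut at about 43% in these data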;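 also: modified DeaD lifespan yeast strain shifted to restrictive glucose medium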). Conditions: OD615, 48 h, at 10 µM, stronger effect = higher value.
Assay [11] can be described thus: viability gain of MRP-1-high H69AR cells under doxorubicin, pilot screen, MRP-1 activator project, CellTiter-Glo, duplicate (AID 807;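 active = viability increase at or above a cutoff of the median across tested compounds plus 3 SD, cut at about 8.5% in these data, passing the limit was not always enough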;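 also: compound pretreatment 18-22 h then 72 h combined with doxorubicin; 0% = doxorubicin alone and 100% = vehicle without doxorubicin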). Conditions: H69AR viability with doxorubicin, CellTiter-Glo luminescence; at 10 µM; stronger effect = higher value.
Assay [12] is described as follows: growth suppression of beta-catenin knockout HCT116, pilot screen, human colon tumor cells (AID 823;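 active = cell viability at or below a set limit in both duplicate runs, the limit being the all-compound median minus 4 SD, cut at about 23% in these data, passing the limit was not always enough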;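 also: 0% = wells killed by 20 µM Hyamine and 100% = untreated DMSO cell wells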). The conditions noted are these: CellTiter-Glo, 60 h, at 10 µM, stronger effect = lower value.
Assay [13] is described as follows: growth suppression of PTEN-deleted HCT116, pilot screen, cell-based, HCT116 clonal line, CellTiter-Glo (AID 824;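 active = viability at or below 27.92% in each of two runs, the all-compound median minus 4 SD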;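 also: 0% = 20 µM Hyamine control and 100% = vehicle cell control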). Conditions: 60 h, at 10 µM, stronger effect = lower value.
Assay [14] in a line: inhibitors of the yeast RAM network, pilot screen, dse1pr::URA3 reporter, 5-FOA selection (AID 869;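 active = inhibition over a set limit, the all-compound mean plus 3 SD, in both replicate runs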;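 also: 0% = DMSO wells with no growth and 100% = 10 µM 1-NA-PP1 with full growth; RAM network block rescues cells from 5-FOA so hits raise OD615 growth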). The conditions noted are these: S. cerevisiae dse1pr::URA3 5-FOA growth, OD615, 2 d; at 10 µM; stronger effect = higher value; strain carries analog-sensitive mutant Cbk1 kinase.
Assay [15] in a line: RAM signaling pathway blockade in yeast – S. cerevisiae, Pdr1DBD-CYC8 efflux-inhibited sensitized strain, primary screen (AID 1298;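 active = RAM network inhibition above 8.4% in each of two replicates, 3 SD over the compound average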;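 also: 0% = DMSO untreated cells without growth and 100% = 10 µM 1-NA-PP1 full growth; higher means more yeast growth rescued from 5-FOA killing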). The conditions noted are these: S. cerevisiae cbk1-as DSE1-URA3 strain, 5-FOA growth OD615, 2 d; at 50 µM; stronger effect = higher value.
Setting [16] is: H69AR cells + 2 uM doxorubicin, measured here: viability with 2 uM doxorubicin, stronger effect = lower value.
Where [17] appears, read: H69AR cells, compound alone cytotoxicity.

Inconclusive results are not listed. Activity calls are given as the source filed them.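 The calls were made as follows, unless noted: active = viability at or under a set limit in both replicates, limit being median viability minus 3 SD (cut at about 48% in these data, passing the limit was not always enough); inconclusive = at or under the limit in just one replicate; inactive = at or above the limit in both replicates.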

Chain of Receptor tyrosine-protein kinase erbB-2 (Homo sapiens) (P04626 whole entry, looked up): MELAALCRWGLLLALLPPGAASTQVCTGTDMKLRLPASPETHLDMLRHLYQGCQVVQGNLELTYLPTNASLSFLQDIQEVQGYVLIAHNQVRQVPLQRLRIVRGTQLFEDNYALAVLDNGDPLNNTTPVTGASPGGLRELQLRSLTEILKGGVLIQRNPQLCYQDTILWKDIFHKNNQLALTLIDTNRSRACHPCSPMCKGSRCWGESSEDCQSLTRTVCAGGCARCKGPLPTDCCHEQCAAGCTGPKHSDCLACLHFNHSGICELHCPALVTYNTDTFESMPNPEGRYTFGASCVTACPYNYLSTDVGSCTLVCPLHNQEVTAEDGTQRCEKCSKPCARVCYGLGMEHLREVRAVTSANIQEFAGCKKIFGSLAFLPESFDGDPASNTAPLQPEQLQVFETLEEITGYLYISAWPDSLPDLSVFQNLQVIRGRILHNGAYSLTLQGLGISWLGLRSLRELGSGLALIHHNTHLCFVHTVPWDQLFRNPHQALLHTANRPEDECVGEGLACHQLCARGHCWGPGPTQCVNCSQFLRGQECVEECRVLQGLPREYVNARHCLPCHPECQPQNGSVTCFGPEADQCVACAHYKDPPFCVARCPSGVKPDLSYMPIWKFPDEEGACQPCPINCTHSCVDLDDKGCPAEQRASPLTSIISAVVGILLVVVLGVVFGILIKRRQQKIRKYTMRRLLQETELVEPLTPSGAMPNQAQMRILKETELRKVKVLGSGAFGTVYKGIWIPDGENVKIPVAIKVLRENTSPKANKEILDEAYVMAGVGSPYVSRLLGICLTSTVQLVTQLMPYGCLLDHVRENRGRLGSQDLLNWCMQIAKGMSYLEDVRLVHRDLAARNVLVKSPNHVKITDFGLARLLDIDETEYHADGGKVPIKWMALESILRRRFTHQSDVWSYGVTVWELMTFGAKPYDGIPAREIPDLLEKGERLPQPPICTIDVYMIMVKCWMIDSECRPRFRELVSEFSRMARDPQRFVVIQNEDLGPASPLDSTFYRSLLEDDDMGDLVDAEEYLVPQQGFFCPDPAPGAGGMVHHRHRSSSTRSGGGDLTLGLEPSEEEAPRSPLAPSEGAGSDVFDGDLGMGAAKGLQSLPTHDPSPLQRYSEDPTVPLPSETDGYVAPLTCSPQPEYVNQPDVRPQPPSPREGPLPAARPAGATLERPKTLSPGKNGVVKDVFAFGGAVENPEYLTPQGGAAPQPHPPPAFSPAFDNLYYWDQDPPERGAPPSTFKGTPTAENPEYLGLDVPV

`CCOc1ccccc1C(=O)Nc1cc(=O)n(C)c(=O)n1C`: the viability – broadly, a read-out of living cells in per cent, often relative to untreated cells – is 89.5% in assay [1]; 89.5% (inactive) in assay [3]; 86.8% (inactive) in assay [4]; 88.1% (inactive) in [5]; 89.9% in [6] (setting [16]); 88.1% in [6] (setting [17]). Further, the viability is 103% (inactive) in [12] and 100% (inactive) in [13]. Besides, the Her2 level in [2] was 88.5% (inactive). For the same molecule, in [6] (H69AR cells + 2 uM doxorubicin), the differential viability (reversal) is -1.81% (inactive). In addition, the results for the inhibition in [7], in assay [8] and in [14] were -5.47% (inactive), 3.5% (inactive) and 0.715% (inactive), respectively. Besides, the values for the growth inhibition in assay [9] and in assay [10] were -0.335% (inactive) and 2.84% (inactive), respectively. Further, in [11], the viability increase was -0.06% (inactive). Besides, the RAM network inhibition in assay [15] was -2.04% (inactive).

In the case of `COc1ccccc1CC(=O)Nc1ccc(OC)c(OC)c1`, the viability in assay [1] was 102%; in [3], 102% (inactive); in assay [4], 101% (inactive); in assay [5], 89.6% (inactive); in assay [6] (setting [16]), 83.6%; in assay [6] (setting [17]), 89.6%. Moreover, the viability in assay [12] is 101% (inactive); in [13], 104% (inactive). In [2], the Her2 level was 98.5% (inactive). In assay [6] (H69AR cells + 2 uM doxorubicin), the differential viability (reversal) was 6% (inactive). For the same molecule, the inhibition (in general, the change of the read-out against control, counted positive when it falls) was -6.76% (inactive) in [7], 5.74% (inactive) in assay [8] and 1.22% (inactive) in assay [14]. In addition, the growth inhibition is -8.11% (inactive) in [9] and -4.82% (inactive) in [10]. The viability increase in [11] is -0.4% (inactive). Besides, in [15], the RAM network inhibition was 2.2% (inactive).

Consider `NC(=O)c1cccc2c1C(=O)N(C1CCCCC1)C2`, for which the viability in assay [1] was 109%; in [3] it was 109% (inactive); in [4] it was 76% (inactive); in assay [5], 88.9% (inactive); in [6] (setting [16]), 91.4%; in assay [6] (setting [17]), 88.9%. Also, the viability in [12] is 101% (inactive); in assay [13], 95.3% (inactive). In assay [2], the Her2 level is 99.5% (inactive). In [6] (H69AR cells + 2 uM doxorubicin), the differential viability (reversal) is -2.49% (inactive). In addition, the figures for the inhibition in assay [7], in assay [8] and in assay [14] were -0.77% (inactive), -1.33% (inactive) and 0.59% (inactive), respectively. For the same molecule, the growth inhibition in assay [9] is -7.48% (inactive); in assay [10], -4.63% (inactive). The viability increase in [11] was -0.58% (inactive). In addition, in [15], the RAM network inhibition is 3.36% (inactive).

Consider `O=C1NC2(Nc3ccccc31)C(=O)Nc1ccccc12` (stereo not drawn), for which the viability in assay [1] was 99%; in assay [3], 99% (inactive); in assay [4] it was 86.8% (inactive); in assay [5] it was 156% (inactive); in [6] (setting [16]), 97.3%; in [6] (setting [17]), 156%. For the same molecule, the viability in assay [12] was 98.8% (inactive); in assay [13], 85.2% (inactive). For the same molecule, in assay [2], the Her2 level was 83% (inactive). For the same molecule, the differential viability (reversal) in [6] (H69AR cells + 2 uM doxorubicin) was 58.3% (inactive). The inhibition is -4.86% (inactive) in [7], -3.44% (inactive) in assay [8] and 1.85% (inactive) in [14]. Also, the growth inhibition was 0.15% (inactive) in [9] and -6.17% (inactive) in assay [10]. The viability increase in assay [11] is -3.77% (inactive). Moreover, the RAM network inhibition in [15] was 2.35% (inactive).

For `CN(CCCNC(=O)c1cn(C)c2ccc(S(=O)(=O)N(C)C)cc2c1=O)c1ccccc1`, the viability in assay [1] is 85.5%; in assay [3], 85.5% (inactive); in [4], 98.3% (inactive); in assay [5], 87.7% (inactive); in [6] (setting [16]) it was 70.6%; in [6] (setting [17]), 87.7%. Also, the viability in [12] is 94.8% (inactive); in [13], 85% (inactive). In addition, the Her2 level in [2] was 90% (inactive). The differential viability (reversal) in assay [6] (H69AR cells + 2 uM doxorubicin) was 17.1% (inactive). The results for the inhibition in assay [7], in assay [8] and in [14] were 0.38% (inactive), -1% (inactive) and 0.395% (inactive), respectively. In addition, the growth inhibition in assay [9] is 1.83% (inactive); in assay [10], -0.125% (inactive). Also, in assay [11], the viability increase is -3.8% (inactive). Besides, the RAM network inhibition in assay [15] was 7.85% (inactive).

`COc1ccc(N(CC(=O)Nc2ccc3c(c2)OCCO3)S(=O)(=O)c2cccnc2)cc1`: the viability in assay [1] is 91%; in assay [3], 91% (inactive); in assay [4], 104% (inactive); in assay [5], 92.5% (inactive); in assay [6] (setting [16]), 87.5%; in assay [6] (setting [17]) it was 92.5%. Besides, the viability in assay [12] was 102% (inactive); in assay [13], 99.7% (inactive). Further, the Her2 level in assay [2] was 108% (inactive). The differential viability (reversal) in assay [6] (H69AR cells + 2 uM doxorubicin) was 4.99% (inactive). Besides, the inhibition in assay [7] was -5.13% (inactive); in assay [8], -3.83% (inactive); in [14], 1.63% (inactive). Besides, the growth inhibition is -10.3% (inactive) in assay [9] and 0.75% (inactive) in [10]. The viability increase in assay [11] is -2.05% (inactive). Also, in [15], the RAM network inhibition was 4.76% (inactive).

As for `O=C(CSc1nc2c(c(=O)n1-c1ccc(F)cc1)SCC2)NCC1CCCO1` (stereo not drawn), the viability was 93.5% in [1]; 93.5% (inactive) in assay [3]; 92.6% (inactive) in assay [4]; 105% (inactive) in [5]; 92.6% in [6] (setting [16]); 105% in assay [6] (setting [17]). Besides, the viability in assay [12] was 98.2% (inactive); in [13] it was 90.9% (inactive). Moreover, in [2], the Her2 level was 101% (inactive). Also, in [6] (H69AR cells + 2 uM doxorubicin), the differential viability (reversal) was 12% (inactive). For the same molecule, the inhibition is -2.4% (inactive) in [7], -1.61% (inactive) in [8] and 1.46% (inactive) in assay [14]. Besides, the growth inhibition in [9] is -8.12% (inactive); in assay [10], -16.6% (inactive). Also, the viability increase in assay [11] is -3.46% (inactive). Moreover, the RAM network inhibition in assay [15] is 5.77% (inactive).

As for `CCOc1ccccc1NC(=O)CC1Nc2cc(C)c(C)cc2NC1=O` (stereo not drawn), the viability is 80.5% in assay [1]; 80.5% (inactive) in assay [3]; 68.7% (inactive) in assay [4]; 59.2% (inactive) in assay [5]; 85% in [6] (setting [16]); 59.2% in [6] (setting [17]). In addition, the viability in [12] is 77.5% (inactive); in assay [13] it was 77.8% (inactive). Also, in assay [2], the Her2 level was 82% (inactive). In addition, in assay [6] (H69AR cells + 2 uM doxorubicin), the differential viability (reversal) is -25.8% (inactive). In addition, the inhibition in [7] was -1.67% (inactive); in [8] it was -5.5% (inactive); in assay [14], 0.04% (inactive). In addition, the figures for the growth inhibition in assay [9] and in [10] were -16.7% (inactive) and -12.1% (inactive), respectively. The viability increase in assay [11] was -5.9% (inactive). Also, the RAM network inhibition in [15] is 5.85% (inactive).

Regarding `CCCOc1ccc(NC2=CC(=O)CC(C)(C)C2)cc1`, the viability is 100% in assay [1]; 100% (inactive) in assay [3]; 87.2% (inactive) in assay [4]; 100% (inactive) in assay [5]; 93% in assay [6] (setting [16]); 100% in [6] (setting [17]). For the same molecule, the viability in assay [12] was 95.4% (inactive); in assay [13] it was 94.2% (inactive). For the same molecule, the Her2 level in assay [2] is 103% (inactive). In addition, the differential viability (reversal) in assay [6] (H69AR cells + 2 uM doxorubicin) is 7.44% (inactive). The inhibition in assay [7] is -6.89% (inactive); in [8], 2.13% (inactive); in assay [14] it was 3.14% (inactive). For the same molecule, the figures for the growth inhibition in [9] and in assay [10] were -2.65% (inactive) and -14.7% (inactive), respectively. The viability increase in [11] is 1.27% (inactive). For the same molecule, the RAM network inhibition in assay [15] was 6.91% (inactive).

The values are drawn from PubChem BioAssay.
